# A selection: hits, their analogues and other compounds. The true share with any hit is near 2.8%.
# Pol iota inh: inhibitors of human DNA polymerase iota. Potency, µM (highest dose often 115 µM), most hits filed as inhibitors. hit rate 1% among 390,000. AID 588590. Pol iota fluorescent replication assay, 10 min. Q9UNA4
#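 Fluorescent replication assay read twice, at 0 min and 10 min after adding 50 nM (final) substrate. Enzyme (10 nM) and compounds were first incubated 15 min at room temperature; enzyme-free buffer wells were negative controls.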
# Pol beta inh: blocks human DNA polymerase beta activity. P06746. Pol beta primer extension/strand displacement, fluorescence kinetic. Potency, µM (series often up to 114 µM), most hits filed as inhibitors. hit rate 1.3% among 340,000. AID 485314
#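 Values derive from four-parameter Hill fits of normalized kinetic data: reads at 0 and 10 min following addition of 50 nM substrate to 10 nM Pol beta preincubated 15 min with compound.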
# Pol kappa inh: blocks human DNA polymerase kappa activity | Q9UBT6 | purified Pol kappa, fluorescent DNA synthesis assay, 10 min | Potency, µM (series often up to 107 µM), actives largely listed as inhibitors | hit rate 0.53% among 400,000 | AID 588579
#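 First, compounds were pin-transferred onto 10 nM Pol kappa. After 15 min at room temperature, substrate was added to 50 nM final. Fluorescence was then measured kinetically at 0 and 10 min.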
# WRN inhibitor: WRN helicase (human) inhibition; Q14191; hit rate 0.46% among 360,000; WRN helicase unwinding, fluorescent forked duplex, kinetic; Potency, µM (top dose mostly 114 µM), hits mostly inhibitors; also: nearly all actives have a fitted effect of over 55% in size
#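 Screening of the MLSMR collection measured strand separation of a quenched forked DNA duplex (100 nM) by 20 nM WRN with 2 mM ATP, all final. Compounds were preincubated with enzyme 15 min at room temperature.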
# Pol eta inh: inhibitors of human DNA polymerase eta; Q9Y253; recombinant Pol eta, fluorescent DNA replication assay; Potency, µM (doses to about 114 µM), actives largely listed as inhibitors; hit rate 1.2% among 390,000; AID 588591
# Target sequence (Q9Y253 whole entry, looked up): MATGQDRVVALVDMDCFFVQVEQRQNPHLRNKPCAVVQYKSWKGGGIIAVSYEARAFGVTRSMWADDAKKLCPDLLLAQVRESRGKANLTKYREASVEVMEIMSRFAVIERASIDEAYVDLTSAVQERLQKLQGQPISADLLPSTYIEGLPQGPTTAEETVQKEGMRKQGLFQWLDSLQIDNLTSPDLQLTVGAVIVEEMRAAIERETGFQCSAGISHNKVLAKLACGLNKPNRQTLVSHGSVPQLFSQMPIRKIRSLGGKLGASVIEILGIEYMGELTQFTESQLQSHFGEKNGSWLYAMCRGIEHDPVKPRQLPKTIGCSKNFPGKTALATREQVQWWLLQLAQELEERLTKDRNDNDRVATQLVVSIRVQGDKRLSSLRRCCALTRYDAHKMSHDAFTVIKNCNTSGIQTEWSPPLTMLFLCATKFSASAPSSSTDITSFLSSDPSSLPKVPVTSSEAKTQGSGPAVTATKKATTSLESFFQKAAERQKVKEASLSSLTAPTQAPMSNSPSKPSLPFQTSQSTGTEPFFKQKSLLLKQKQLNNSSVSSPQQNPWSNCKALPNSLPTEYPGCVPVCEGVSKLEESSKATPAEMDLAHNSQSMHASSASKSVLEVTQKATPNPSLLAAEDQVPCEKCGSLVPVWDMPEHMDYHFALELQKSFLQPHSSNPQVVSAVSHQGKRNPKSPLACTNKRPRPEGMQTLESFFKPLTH
#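 Pol eta at 10 nM preincubated with compounds 15 min at room temperature; reaction started with fluorescent substrate (50 nM final) and read kinetically at 0 and 10 min.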
# PI5P4Ka inh: PI5P4K alpha (human) kinase inhibition; PI5P4Kalpha enzyme, ADP-Glo luminescence, 60 min; stronger effect = lower value; max response, %; hit rate 1.2% among 330,000; AID 652105; active = max response of -50% or lower; inconclusive = between -30% and -50%; inactive = -30% or higher; also: value at the top dose of about 77 µM
#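 Quantitative HTS of the MLSMR library against PI5P4Kalpha with substrate. ATP added last at 5 microM final; room temperature, 60 minutes. Remaining ATP depleted, ADP converted and read as luminescence.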
# Numbers stand for hits; – = inactive; ? = inconclusive; · = no result shown; ! = not confirmed by another sample; [ ] = dose if it differs, or a comment. Unless noted, calls follow the shape of the dose curve; as a rule, active = well fitted curve in the direction sought with a large enough effect; inconclusive = small, poorly fitted or top-dose-only effect, or another doubt; inactive = no such curve, though single readings can be large; an effect the other way counts as inactive or inconclusive.
SMILES,Pol iota inh,Pol beta inh,Pol kappa inh,WRN inhibitor,Pol eta inh,PI5P4Ka inh
CCCOc1ccc(C(C)=O)cc1CSc1nc(O)cc(=O)[nH]1,35µM,?,?,–[11.6 µM],–,–
C[C@@H]1CN([C@H](C)CO)C(=O)CCCn2cc(nn2)CO[C@H]1CN(C)S(=O)(=O)c1ccc(C#N)cc1,·,·,·,–,–,–
CCCc1nc2sc3ccccc3c(=O)c2c(=O)n1Cc1ccc(OC)cc1,?,–,–,–,–,–
COC(=O)c1ccc(OC(=O)c2ccccn2)cc1,17.8µM,?,–,–,–,–
c1ccc2c(c1)OCC(c1nn3c(Cn4nnc5ccccc54)nnc3s1)O2 (stereo unspecified),50µM,?,?,–,?,·
O=C(CN1CCN(S(=O)(=O)c2ccc(F)cc2)CC1)c1ccc(O)c(O)c1,–,–,–,–,–,–
CCC(NC(=O)COc1cc2c(c3oc(=O)c(C)c(C)c13)CCC(C)(C)O2)C(=O)O (stereo unspecified),–,–,–,–,–,–
CC1Sc2ccc(S(=O)(=O)N3CCC(C(=O)Nc4ccc(Cl)cc4)CC3)cc2NC1=O (stereo unspecified),?,?,?,79µM,?,–
c1ccc(-c2nn3c(Cn4nnc5ccccc54)nnc3s2)nc1,?,18µM,?,–,79µM,·
CCOC(=O)C1CC2CC(C1)CN(C(=O)C1CCCCC1)C2 (stereo unspecified),–,–,–,–,–,–
O=c1c2cc([N+](=O)[O-])cc([N+](=O)[O-])c2[nH]n1-c1ccccc1,?,–,–,–,?,-97.7
CCCCCC#CCC#CCC#CCC#CCCCC(=O)O,·,1.12µM,10µM!,·,·,·
O=C(CSc1nnc(SCc2cccc3ccccc23)s1)N/N=C/c1c[nH]c2ccccc12,–,–,–,–,–,–
COc1ccc(C)cc1-n1nnnc1SCC(=O)NC(=O)NCc1ccco1,28.2µM,14.1µM,?,–[11.6 µM],89.1µM,·
COc1ccc(OC)c(NC(=O)c2cn3c4c(ccc(Cl)c4c2=O)OC(C)C3)c1 (stereo unspecified),–,–,–,·,–,·
Cc1ccc(C2=NN=C(NC(=O)CSc3nnc4c5ccccc5n(C)c4n3)SC2)cc1,–,35µM,–,–,?,?
CCN(CC(=O)Nc1ccc2c(c1)OCCO2)C(=O)/C=C/c1cc(Br)ccc1OC,·,·,·,–,–,–
Cc1c(CCC(=O)N2CCC(C(=O)O)CC2)c(=O)oc2cc3oc4c(c3cc12)CCCC4,–,35µM,–,–,–,–
CC1(C(=O)NS(=O)(=O)c2cccc(Cl)c2)CCN1C(=O)C/C=C/c1ccccc1 (stereo unspecified),·,·,·,–,·,–
Cc1cc(C(F)(F)F)n(-c2nc(C(=O)N/N=C/c3ccc(F)cc3)cs2)n1,89µM,–,–,–,–,–
CCOc1ccc(NC(=O)Nc2ccc3c(c2)CCC3)cc1,–,25µM,–,–,–,–
Cc1c(N=Cc2cc(Br)cc(Br)c2O)cccc1C(=O)O,?,–,–,?,?,-58
CCOC(=O)C1=C(C)N=c2s/c(=C\c3ccc(OCC(=O)O)c(OC)c3)c(=O)n2C1c1ccc(OC)cc1 (stereo unspecified),?,–,–,–,?,-61
CCCC/C=C/[C@H](c1ccccc1)[C@H](CO)Cc1cnc2ccccc2c1,–,·,–,·,·,·
COc1cccc(OCc2cc(C3Nc4ccccc4C(=O)N3Cc3ccco3)ccc2OC)c1 (stereo unspecified),–,–,–,–,–,–
SMILES,Pol iota inh,Pol beta inh,Pol kappa inh,WRN inhibitor,Pol eta inh,PI5P4Ka inh
COc1cc(/C=C(/C(=O)O)c2ccc(-c3ccccc3)cc2)cc(OC)c1OC,–,50.1µM,–,–,?,–
CCC(=O)Nc1cccc(C(=O)/C=C/c2cc(Br)ccc2OC)c1,56.2µM,–,–,–[11.6 µM],?,–
Cc1cnc(C)c(N2CCN(Cc3nc(-c4ccccc4)no3)CC2)n1,–,–,–,–,–,–
CCCCN(C(=O)c1c(-c2ccccc2)noc1C)c1c(N)n(CCC)c(=O)[nH]c1=O,–,·,–,–,–,–
O=[N+]([O-])c1cccc(S(=O)(=O)NC2CC3CCC2C3)c1 (stereo unspecified),–,–,–,–,–,–
CCOc1ccc(NC(=O)CN2C(=O)c3ccccc3Sc3ccc(C(=O)OC)cc32)cc1,–,79.4µM,–,·,?,·
Cc1nonc1NC(=O)CSc1nc2ccccc2[nH]1,?,?,–,–,?,–
O=C(O)CCc1ccc(-c2cccs2)n1NC(=O)c1ccc(O)cc1,?,?,?,–,89µM,·
O=Cc1cc(N=Nc2cccc(C(=O)O)c2)ccc1O,?,35.5µM,?,–[11.6 µM],?,-79.0
N#Cc1ccccc1OCC(=O)OCCCOC(=O)COc1ccccc1C#N,–,–,–,–,–,–

# Assay outcomes (PubChem)
